# ChEMBL document CHEMBL1961873, “Compounds: GSK PKIS; Assays: Nanosyn kinase panel” (2012)
# Assays:
# [1] = biological target: Sphingosine kinase 1 (Homo sapiens) (UniProt Q9NYA1); details: at 1 µM;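 further: mean SPHK1 inhibition value reported from the GSK PKIS kinase panel screen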
# [2] = biological target: T1, Sphingosine kinase 2 (Homo sapiens) (UniProt Q9NRA0); details: at 0.1 µM
# T1 sequence (whole entry): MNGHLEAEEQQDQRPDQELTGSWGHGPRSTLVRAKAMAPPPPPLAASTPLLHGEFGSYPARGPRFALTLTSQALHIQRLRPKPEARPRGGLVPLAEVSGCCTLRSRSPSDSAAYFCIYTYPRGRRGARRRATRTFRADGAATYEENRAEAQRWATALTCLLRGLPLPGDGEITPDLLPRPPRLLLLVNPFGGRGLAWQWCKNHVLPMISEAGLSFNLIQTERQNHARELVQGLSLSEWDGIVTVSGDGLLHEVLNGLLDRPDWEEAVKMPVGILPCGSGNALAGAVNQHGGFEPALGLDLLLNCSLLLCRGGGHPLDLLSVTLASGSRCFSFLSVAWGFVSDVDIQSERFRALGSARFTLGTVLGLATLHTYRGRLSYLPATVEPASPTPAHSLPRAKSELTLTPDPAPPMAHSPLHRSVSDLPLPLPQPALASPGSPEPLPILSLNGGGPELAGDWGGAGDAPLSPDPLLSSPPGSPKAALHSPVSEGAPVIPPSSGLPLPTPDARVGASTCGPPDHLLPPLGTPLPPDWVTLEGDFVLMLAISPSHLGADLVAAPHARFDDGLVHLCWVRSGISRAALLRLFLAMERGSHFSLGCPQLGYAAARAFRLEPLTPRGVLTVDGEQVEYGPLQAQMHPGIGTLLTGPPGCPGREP
# [3] = biological target: T1, Sphingosine kinase 2 (Homo sapiens); details: at 1 µM
# [4] = biological target: Casein kinase II subunit alpha (Homo sapiens) (UniProt P68400); details: at 0.1 µM
# [5] = biological target: Casein kinase II subunit alpha (Homo sapiens) (UniProt P68400); details: at 1 µM
# [6] = biological target: T2, Inhibitor of nuclear factor kappa-B kinase subunit alpha (Homo sapiens) (UniProt O15111); details: at 0.1 µM
# T2 sequence (whole entry): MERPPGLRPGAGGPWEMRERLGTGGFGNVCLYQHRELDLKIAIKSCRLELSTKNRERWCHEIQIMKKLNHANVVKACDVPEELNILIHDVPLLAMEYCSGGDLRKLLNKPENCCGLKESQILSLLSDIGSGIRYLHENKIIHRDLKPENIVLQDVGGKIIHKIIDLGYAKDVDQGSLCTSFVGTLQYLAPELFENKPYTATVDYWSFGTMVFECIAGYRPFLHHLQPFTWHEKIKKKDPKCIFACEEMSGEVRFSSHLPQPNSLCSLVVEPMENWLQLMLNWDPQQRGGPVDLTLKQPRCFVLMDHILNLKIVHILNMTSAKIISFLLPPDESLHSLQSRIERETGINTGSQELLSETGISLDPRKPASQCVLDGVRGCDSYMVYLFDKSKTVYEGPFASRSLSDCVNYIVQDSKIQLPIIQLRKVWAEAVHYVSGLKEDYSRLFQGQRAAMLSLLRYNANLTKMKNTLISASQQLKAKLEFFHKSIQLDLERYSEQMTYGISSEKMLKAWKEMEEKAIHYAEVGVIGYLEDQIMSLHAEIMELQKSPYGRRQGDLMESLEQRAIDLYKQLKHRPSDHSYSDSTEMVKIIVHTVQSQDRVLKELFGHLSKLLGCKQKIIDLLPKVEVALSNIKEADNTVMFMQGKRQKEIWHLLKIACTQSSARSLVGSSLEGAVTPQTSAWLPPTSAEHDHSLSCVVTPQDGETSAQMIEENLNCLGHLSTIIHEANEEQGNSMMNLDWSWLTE
# [7] = biological target: T2, Inhibitor of nuclear factor kappa-B kinase subunit alpha (Homo sapiens); details: at 1 µM
# [8] = biological target: T3, Inhibitor of nuclear factor kappa-B kinase subunit beta (Homo sapiens) (UniProt O14920); details: at 0.1 µM
# T3 sequence (whole entry): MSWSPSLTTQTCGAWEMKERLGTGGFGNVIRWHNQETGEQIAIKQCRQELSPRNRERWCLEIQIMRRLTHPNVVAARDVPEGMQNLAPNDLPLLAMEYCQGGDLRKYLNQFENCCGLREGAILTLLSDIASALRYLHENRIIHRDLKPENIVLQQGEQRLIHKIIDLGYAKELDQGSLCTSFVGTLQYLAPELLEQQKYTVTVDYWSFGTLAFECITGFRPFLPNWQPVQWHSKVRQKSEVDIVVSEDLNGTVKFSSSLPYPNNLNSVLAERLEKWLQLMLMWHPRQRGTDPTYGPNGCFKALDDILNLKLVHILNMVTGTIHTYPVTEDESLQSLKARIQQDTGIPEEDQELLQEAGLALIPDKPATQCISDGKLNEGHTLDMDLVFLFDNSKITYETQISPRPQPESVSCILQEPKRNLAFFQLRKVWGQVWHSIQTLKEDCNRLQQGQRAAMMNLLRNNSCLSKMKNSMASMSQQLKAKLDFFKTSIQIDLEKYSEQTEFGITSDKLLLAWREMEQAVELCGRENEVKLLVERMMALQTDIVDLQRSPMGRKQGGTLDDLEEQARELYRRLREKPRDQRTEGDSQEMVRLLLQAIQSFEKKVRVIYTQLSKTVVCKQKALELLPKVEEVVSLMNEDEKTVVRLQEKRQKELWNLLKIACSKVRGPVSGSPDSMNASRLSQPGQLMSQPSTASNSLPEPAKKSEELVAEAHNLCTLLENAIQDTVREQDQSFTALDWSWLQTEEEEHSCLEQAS
# [9] = biological target: T3, Inhibitor of nuclear factor kappa-B kinase subunit beta (Homo sapiens); details: at 1 µM
# [10] = biological target: T4, Inhibitor of nuclear factor kappa-B kinase subunit epsilon (Homo sapiens) (UniProt Q14164); details: at 0.1 µM;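 further: mean inhibition of IKKε reported, from the GSK PKIS dataset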
# T4 sequence (whole entry): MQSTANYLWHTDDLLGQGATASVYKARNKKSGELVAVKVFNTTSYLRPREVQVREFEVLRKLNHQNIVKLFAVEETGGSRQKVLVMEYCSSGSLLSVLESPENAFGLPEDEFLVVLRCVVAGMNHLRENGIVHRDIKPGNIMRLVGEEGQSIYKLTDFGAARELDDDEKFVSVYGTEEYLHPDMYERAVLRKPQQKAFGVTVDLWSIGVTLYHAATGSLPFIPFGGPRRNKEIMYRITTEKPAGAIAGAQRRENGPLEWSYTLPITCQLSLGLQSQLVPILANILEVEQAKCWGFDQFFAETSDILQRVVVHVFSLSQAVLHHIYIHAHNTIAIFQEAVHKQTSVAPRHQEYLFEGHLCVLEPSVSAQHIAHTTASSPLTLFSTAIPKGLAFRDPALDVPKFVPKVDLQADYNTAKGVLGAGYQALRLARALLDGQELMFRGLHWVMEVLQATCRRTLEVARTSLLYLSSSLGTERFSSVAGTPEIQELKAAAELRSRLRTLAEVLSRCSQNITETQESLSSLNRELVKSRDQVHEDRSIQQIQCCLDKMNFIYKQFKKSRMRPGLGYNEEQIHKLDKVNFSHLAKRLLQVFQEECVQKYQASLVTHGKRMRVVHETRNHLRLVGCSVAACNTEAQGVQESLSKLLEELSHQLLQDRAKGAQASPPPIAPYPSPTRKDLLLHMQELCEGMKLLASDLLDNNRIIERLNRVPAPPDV
# Chain of Casein kinase II subunit alpha (Homo sapiens) (P68400 whole entry, looked up): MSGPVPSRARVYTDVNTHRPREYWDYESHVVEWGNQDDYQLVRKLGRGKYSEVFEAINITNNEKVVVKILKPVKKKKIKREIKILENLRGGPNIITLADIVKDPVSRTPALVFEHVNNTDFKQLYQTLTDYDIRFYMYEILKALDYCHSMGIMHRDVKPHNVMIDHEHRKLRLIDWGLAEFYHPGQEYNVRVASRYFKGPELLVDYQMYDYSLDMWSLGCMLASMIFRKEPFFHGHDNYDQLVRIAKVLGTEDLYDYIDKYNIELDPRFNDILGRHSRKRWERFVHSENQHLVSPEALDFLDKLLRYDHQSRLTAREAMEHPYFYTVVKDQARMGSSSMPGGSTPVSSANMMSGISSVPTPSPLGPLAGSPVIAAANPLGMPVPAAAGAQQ
# Chain of Sphingosine kinase 1 (Homo sapiens) (Q9NYA1 whole entry): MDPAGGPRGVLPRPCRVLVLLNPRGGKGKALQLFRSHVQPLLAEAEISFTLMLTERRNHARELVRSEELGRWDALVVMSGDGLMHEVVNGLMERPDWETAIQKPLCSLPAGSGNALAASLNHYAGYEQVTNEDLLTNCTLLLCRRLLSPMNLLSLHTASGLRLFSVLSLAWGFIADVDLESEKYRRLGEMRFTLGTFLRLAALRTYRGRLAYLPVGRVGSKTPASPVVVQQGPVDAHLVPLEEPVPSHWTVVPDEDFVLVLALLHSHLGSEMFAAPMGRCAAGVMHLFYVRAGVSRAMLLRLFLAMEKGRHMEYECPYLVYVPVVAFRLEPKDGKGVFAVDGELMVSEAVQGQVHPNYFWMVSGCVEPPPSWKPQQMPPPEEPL
structure (smiles),measurement,setting,value
O=C1Nc2ccccc2/C1=C/Nc1ccc2[nH]c(=O)[nH]c2c1,inhibition,[1],-0.67%
same,inhibition,[2],-0.03%
same,inhibition,[3],-2.68%
same,inhibition,[4],3.81%
same,inhibition,[5],13.9%
same,inhibition,[6],12.9%
same,inhibition,[7],10.2%
same,inhibition,[8],7.85%
same,inhibition,[9],11.6%
same,inhibition,[10],8.71%
